From PubChem BioAssay (NCI)
Several values for one entry are separate records, joined by “and”; a condition that tells them apart may be missing. Equal values may be shown once. About 79,000 compounds went through this panel and 15% of them were active in at least one assay; those are over-represented in the sample as a whole. Some compounds were tested as several samples or in several runs, with calls that do not always agree. Activity calls are given as the source filed them. Rule as the data show it: active = growth inhibition above about 70%; inactive = the rest.

Columns and labels:
[1] = NCI Yeast Anticancer Drug Screen. Data for the rad52 strain (AID 147);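 also: 0% = growth of vehicle-treated control cultures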; details: S. cerevisiae rad52 mutant growth inhibition, stronger effect = higher value
How it was run: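 Inhibition of yeast growth, referenced to vehicle controls, was the measured output for a strain with defective DNA damage repair.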

[2] = NCI Yeast Anticancer Drug Screen. Data for the wt1 strain (AID 149);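 also: 0% = growth of vehicle-treated wt1 cultures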; details: S. cerevisiae wt1 strain (SPY 50644) growth inhibition, stronger effect = higher value
How it was run: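 Yeast wt1 strain exposed to compounds; growth inhibition measured relative to vehicle-treated controls.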

[3] = NCI Yeast Anticancer Drug Screen. Data for the rad50EPP+ strain (AID 151);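 also: 0% = growth of vehicle-treated control cultures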; details: S. cerevisiae rad50 mutant strain, stronger effect = higher value
How it was run: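 Genetically defined yeast (rad50EPP+, DNA damage repair alteration) is grown with compound, and inhibition of growth is expressed relative to vehicle-treated controls.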

[4] = NCI Yeast Anticancer Drug Screen. Data for the rad50 strain (AID 155);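 also: 0% = growth of vehicle-only cultures of the same strain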; details: S. cerevisiae rad50 strain growth inhibition, stronger effect = higher value
How it was run: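 Yeast carrying a defined DNA repair defect were exposed to test compounds, and growth was compared with vehicle-treated controls to give percent inhibition.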

[5] = NCI Yeast Anticancer Drug Screen. Data for the mec2-1 strain (AID 157); details: S. cerevisiae mec2-1 strain, stronger effect = higher value
How it was run: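 Each compound was tested on mec2-1 yeast, a strain altered in DNA damage repair or cell cycle control. Growth inhibition is reported relative to vehicle.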

[6] = NCI Yeast Anticancer Drug Screen. Data for the rad14 strain (AID 159);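 also: 0% = growth of vehicle-treated control cultures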; details: S. cerevisiae rad14 strain growth inhibition, stronger effect = higher value
How it was run: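 Yeast cells carrying a defined DNA-repair defect were exposed to compounds, and growth inhibition was calculated relative to vehicle-treated control cultures.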

[7] = NCI Yeast Anticancer Drug Screen. Data for the sgs1 mgt1 strain (AID 161);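 also: 0% = growth of cultures given vehicle only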; details: S. cerevisiae sgs1 mgt1 strain, stronger effect = higher value
How it was run: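 Genetically altered yeast, compound exposure, growth inhibition relative to vehicle.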

[8] = NCI Yeast Anticancer Drug Screen. Data for the CLN2oe strain (AID 163);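 also: 0% = growth of vehicle-only control cultures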; details: S. cerevisiae CLN2oe strain, stronger effect = higher value
How it was run: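 First, the altered yeast strain was treated with each compound; second, its growth was measured; finally, inhibition was derived by comparison with vehicle controls.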

[9] = NCI Yeast Anticancer Drug Screen. Data for the cln2 rad14 strain (AID 165);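 also: 0% = growth equal to vehicle treated cultures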; details: S. cerevisiae cln2 rad14 strain, stronger effect = higher value
How it was run: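 Test compounds were added to cln2 rad14 yeast cultures; inhibition of growth was then determined by comparison with vehicle treatment.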

[10] = NCI Yeast Anticancer Drug Screen. Data for the bub3 strain (AID 167); details: S. cerevisiae bub3 mutant strain, stronger effect = higher value
How it was run: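 Compounds were applied to a genetically altered yeast strain carrying a cell-cycle control defect. Growth inhibition was scored against vehicle-treated controls.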

[11] = NCI Yeast Anticancer Drug Screen. Data for the wt2 strain (AID 169);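 also: 0% = growth of vehicle-treated yeast cultures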; details: S. cerevisiae wt2 strain growth inhibition, stronger effect = higher value
How it was run: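 The panel's yeast strains carry defined changes in DNA repair or cell cycle genes. Each strain is grown with compound, and growth loss is scored relative to vehicle.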

[12] = NCI Yeast Anticancer Drug Screen. Data for the mlh1 strain (AID 171);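 also: 0% = growth of vehicle-treated control cultures of the same strain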; details: S. cerevisiae mlh1 strain growth inhibition, stronger effect = higher value
How it was run: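 Inhibition values reflect reduced yeast growth in the presence of compound, referenced to vehicle controls, using a strain chosen for its alteration in DNA repair or cell cycle control.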

[13] = NCI Yeast Anticancer Drug Screen. Data for the sgs1 strain (AID 173);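 also: 0% = growth of vehicle-only control cultures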; details: S. cerevisiae sgs1 mutant, stronger effect = higher value
How it was run: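 Vehicle-treated cultures served as reference for growth inhibition of a yeast strain altered in DNA damage repair or cell cycle control after compound exposure.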

[14] = NCI Yeast Anticancer Drug Screen. Data for the mlh1 rad18 strain (AID 175); details: S. cerevisiae mlh1 rad18 strain growth inhibition, stronger effect = higher value
How it was run: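 Inhibition values reflect reduced growth of mutant yeast versus vehicle-treated controls following compound exposure; the mutations affect DNA damage repair.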

[15] = NCI Yeast Anticancer Drug Screen. Data for the rad18 strain (AID 177); details: S. cerevisiae rad18 mutant growth inhibition, stronger effect = higher value
How it was run: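 Steps: expose repair-mutant yeast to compound; measure growth; express as inhibition relative to vehicle control.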

[16] = at 5.0 µM (retest, dose inferred, filed as 0.5)
[17] = at 50.0 µM (retest, dose inferred, filed as 5.0)

Measured: growth inhibition

CN(C)c1ccc(/C=C/c2ccnc3ccccc23)cc1N
inactive: [1]; at 1.2 µM -6% | [1]; at 3.7 µM -8% | [1]; at 11.0 µM -10% | [1]; at 33.0 µM -5% | [1]; at 100.0 µM 5% | [2]; at 1.2 µM -2% | [2]; at 3.7 µM -4% | [2]; at 11.0 µM -9% | [2]; at 33.0 µM -15% | [2]; at 100.0 µM -7% | [3]; at 1.2 µM -7% | [3]; at 3.7 µM -4% | [3]; at 11.0 µM 5% | [3]; at 33.0 µM 29% | [3]; at 100.0 µM 56% | [4]; at 1.2 µM -5% | [4]; at 3.7 µM -10% | [4]; [16] -25% and -10% | [4]; at 11.0 µM -13% | [4]; at 33.0 µM 5% | [4]; at 50.0 µM 2.85% and -9.8% | [4]; at 100.0 µM 17% | [5]; at 1.2 µM -6% | [5]; at 3.7 µM -6% | [5]; [16] -1% and 4% | [5]; at 11.0 µM -7% | [5]; at 33.0 µM -4% | [5]; at 50.0 µM 32.1% and -2.55% | [5]; at 100.0 µM 14% | [6]; at 1.2 µM -7% | [6]; at 3.7 µM -7% | [6]; at 11.0 µM -8% | [6]; at 33.0 µM 3% | [6]; at 100.0 µM 17% | [7]; [16] -8% and -6% | [7]; at 50.0 µM 64.8% and 1.25% | [8]; at 1.2 µM -1% | [8]; at 3.7 µM -5% | [8]; at 11.0 µM -19% | [8]; at 33.0 µM -16% | [8]; at 100.0 µM -4% | [9]; [16] -6% and -8% | [9]; [17] 7% and 40% | [9]; at 50.0 µM -28.1% and -22.4% | [10]; at 1.2 µM -5% | [10]; at 3.7 µM -5% | [10]; [16] 3% and -7% | [10]; at 11.0 µM -8% | [10]; at 33.0 µM -6% | [10]; at 100.0 µM 20% | [11]; at 1.2 µM -5% | [11]; at 3.7 µM -8% | [11]; at 11.0 µM -10% | [11]; at 33.0 µM 6% | [11]; at 100.0 µM 52% | [12]; at 1.2 µM -3% | [12]; at 3.7 µM -3% | [12]; at 11.0 µM -1% | [12]; at 33.0 µM 7% | [12]; at 100.0 µM 42% | [13]; at 1.2 µM -3% | [13]; at 3.7 µM -2% | [13]; at 11.0 µM -3% | [13]; at 33.0 µM 20% | [13]; at 100.0 µM 64% | [14]; [16] -12% and 5% | [15]; at 1.2 µM -4% | [15]; at 3.7 µM -3% | [15]; at 11.0 µM -8% | [15]; at 33.0 µM 11% | [15]; at 100.0 µM 32%
43% (inactive) and 95% (active): [7]; [17]
13% (inactive) and 97% (active): [14]; [17]
-13% (inactive) and 77% (active): [4]; [17]
5% (inactive) and 89% (active): [10]; [17]
81.8% (active) and 0.6% (inactive): [14]; at 50.0 µM
-6% (inactive) and 94% (active): [5]; [17]
81.6% (active) and -6.75% (inactive): [10]; at 50.0 µM

CC1=CCCC2C1(C)CCC(C)C2(C)Cc1cc(O)ccc1O (stereo unspecified)
active: [1]; at 11.0 µM 70% | [1]; at 33.0 µM 98% | [1]; at 100.0 µM 93% | [2]; at 33.0 µM 98% | [2]; at 100.0 µM 96% | [3]; at 33.0 µM 86% | [3]; at 100.0 µM 88% | [4]; at 33.0 µM 98% | [4]; [17] 96% | [4]; at 50.0 µM 88.9% | [4]; at 100.0 µM 93% | [5]; at 33.0 µM 99% | [5]; [17] 97% | [5]; at 50.0 µM 90.6% | [5]; at 100.0 µM 95% | [6]; at 33.0 µM 98% | [6]; at 100.0 µM 94% | [7]; [17] 97% | [7]; at 50.0 µM 90.5% | [8]; at 33.0 µM 97% | [8]; at 100.0 µM 87% | [9]; [17] 97% | [9]; at 50.0 µM 88.5% | [10]; at 33.0 µM 99% | [10]; [17] 96% | [10]; at 50.0 µM 88.6% | [10]; at 100.0 µM 93% | [11]; at 11.0 µM 98% | [11]; at 33.0 µM 97% | [11]; at 100.0 µM 89% | [12]; at 33.0 µM 98% | [12]; at 100.0 µM 94% | [13]; at 11.0 µM 79% | [13]; at 33.0 µM 99% | [13]; at 100.0 µM 95% | [14]; [16] 83% | [14]; [17] 93% | [14]; at 50.0 µM 88% | [15]; at 33.0 µM 98% | [15]; at 100.0 µM 94%
inactive: [1]; at 1.2 µM 12% | [1]; at 3.7 µM 31% | [2]; at 1.2 µM -5% | [2]; at 3.7 µM 13% | [2]; at 11.0 µM 31% | [3]; at 1.2 µM -6% | [3]; at 3.7 µM 39% | [3]; at 11.0 µM 69% | [4]; at 1.2 µM -3% | [4]; at 3.7 µM 19% | [4]; [16] 22% | [4]; at 11.0 µM 51% | [5]; at 1.2 µM 5% | [5]; at 3.7 µM 17% | [5]; [16] 46% | [5]; at 11.0 µM 45% | [6]; at 1.2 µM 15% | [6]; at 3.7 µM 15% | [6]; at 11.0 µM 35% | [7]; [16] 39% | [8]; at 1.2 µM -73% | [8]; at 3.7 µM -57% | [8]; at 11.0 µM -91% | [9]; [16] 10% | [10]; at 1.2 µM 9% | [10]; at 3.7 µM 18% | [10]; [16] 44% | [10]; at 11.0 µM 60% | [11]; at 1.2 µM -28% | [11]; at 3.7 µM -7% | [12]; at 1.2 µM -1% | [12]; at 3.7 µM 19% | [12]; at 11.0 µM 38% | [13]; at 1.2 µM 4% | [13]; at 3.7 µM 31% | [15]; at 1.2 µM 1% | [15]; at 3.7 µM 24% | [15]; at 11.0 µM 66%
